Experimental findings from PubChem BioAssay (NCI) are described below.

The panel holds about 83,000 compounds, 20% with a hit somewhere; the sample as a whole holds those more often.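 Cells were grown in 96-well plates and exposed to the test compound at a single concentration for 48 hours; results are reported as percent growth, with values below 10 considered active.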 Unmarked numbers belong to inactive results. Calls of active or inactive are those of the source.

For the experiment, the system named is HL-60(TB) leukemia. Description: NCI-60 one-dose screen, 48 h (100 = growth as untreated, 0 = no growth, -100 = all killed). Conditions: 10 µM unless noted. The method, then: Growth inhibition of the HL-60(TB) human tumor cell line is measured as a screen for anti-cancer activity. Cells are grown in 96 well plates and exposed to the test compound for 48 hours. Compounds are tested at a single concentration, which is 10^-5 M for most compounds. The reported endpoint is percent growth (GI% or GIPRCNT), where numbers from 0 - 100% represent growth inhibition, and numbers from -100% - 0 represent cell death. For example, a value of 40 represents 60% growth inhibition. A value of 0 means no net growth occurred over the course of the experiment. A value of -40 indicates 40% of cells at the beginning of the experiment died by the end of the experiment. A value of -100 means all cells are dead at the end of the experiment.
NCI-60 Human Tumor Cell Lines Screen was performed using the standard one-dose NCI protocol, which is described in more detail at https://dtp.cancer.gov/discovery_development/nci-60/default.htm.
Compounds with GIPRCNT values below 10 were considered active. Activity score was based on GIPRCNT using the following formula: […]
Score is 0 for GIPRCNT values of 100 or above, 50 for GIPRCNT values of 0, and 100 for GIPRCNT values of -100.
In the case of `CN1CCCN(Cc2ccc(C(=O)Nc3cccc(Nc4ccc5c(O)cccc5n4)c3)cc2C(F)(F)F)CC1`, the growth is -7.86% (active).

Regarding `Cc1cnc2ccc(Oc3ccccc3-c3ccccc3)nn12`, the growth is 107%. In the case of `COc1ccc(C=CC(=O)c2ccc(-n3c(C)nc4c(cnn4-c4ccccc4)c3=O)cc2)cc1`, the growth is 44.7%.

For `COc1cc(/C=C/C(=O)c2cc(OC)c(OC)c(OC)c2)ccc1Oc1nc(Nc2ccc(F)cc2)nc(N(C)C)n1`, the growth is -7.15% (active). In the case of `Nc1nc(-c2ccccc2)c(N=Nc2ccc([N+](=O)[O-])cc2Cl)s1` it was 98.1%; in that of `COC(=O)c1cc(C(C)=O)n2c3ccccc3c3ccccc3c12`, 101%. With `Cn1cc(-c2cc3nc(-c4cn(C)c5ncccc45)cc(N)n3n2)c2cc(Cl)ccc21`, the growth is -66.6% (active).

As for `O=C1Nc2cc(Cl)ccc2/C1=C/c1cccc(OCc2ccccn2)c1`, the growth is -9.79% (active). The value for `CC(=O)OC[C@@]1(C)C2CC[C@]3(C)C(CC=C4C5CC(C)(C)CC[C@]5(C(=O)Nc5ccc(F)cc5)CC[C@]43C)[C@@]2(C)C[C@@H](OC(C)=O)[C@@H]1OC(C)=O` (stereo not given in full) was 27.9%; that for `CN(C)CCOc1ccc(C(=O)C2[C@H](c3ccc(Cl)cc3)[C@@H](c3ccccc3)NC23C(=O)Nc2ccc(Br)cc23)cc1` (stereo not given in full) was -60.6% (active); that for `O=C(NO)c1ccc(Cn2ccc3c(NCc4ccccc4)ncnc32)cc1` was -16% (active).

Consider `O=C1CCC(N2Cc3cc(CC(=O)Nc4ccc(N5CCCCC5)cc4)ccc3C2=O)C(=O)N1` (stereo not given), for which the growth is -0.226% (active). In the case of `S=c1nc(-c2ccccc2)cc(-c2cc3ccccc3nc2Cl)[nH]1` it was 8.96% (active). In the case of `COc1cc(/C=C/C(=O)c2ccc(C(F)(F)F)cc2)ccc1Oc1nc(Nc2ccc(F)cc2)nc(N(C)C)n1` it was 80%; in that of `COc1cccc(-c2c(C#N)c(-c3ccc(Cl)cc3)nc3n[nH]c(-c4ccc(Cl)cc4)c23)c1`, 7.69% (active); in that of `C=CC[Se]C(=O)c1ccc(C(=O)[Se]CC=C)s1`, -31.6% (active). Regarding `Cc1ccc(/C=C/C(=O)c2ccc(S(=O)(=O)NCCNc3nc(Nc4ccc(F)cc4)nc(N(C)C)n3)cc2)cc1`, the growth was 13.5%. The value for `CC1(C)CC[C@]2(C(=O)Nc3ccccc3)CC[C@]3(C)C(=CCC4[C@@]5(C)C[C@@H](O)[C@H](O)[C@@](C)(CO)C5CC[C@]43C)C2C1` (stereo not given in full) was 13.1%; that for `Cc1cc(=O)oc2cc(OCCCCOc3ccc(/C=C/C(=O)Nc4cccc(Cl)c4)cc3)ccc12` was 97.3%. Take `COc1ccc2c(c1)C(=N/N=C(\C)c1ccc(OC)c(S(N)(=O)=O)c1)C(=O)N2`: the growth is 91.7%. Regarding `Cn1cc(-c2cc(N)n3nc(-c4c[nH]c5ccc(Br)cc45)cc3n2)c2cccnc21`, the growth is -49.9% (active). In the case of `COc1ccc(-c2ccc(SCC(=O)Nc3ccc(S(N)(=O)=O)cc3Br)nn2)cc1`, the growth was 94.9%. `O=C(OCCOCCO)N(c1cccc(Br)c1)c1nc(SCCN2CCOCC2)nc2c1cnn2CC(Cl)c1ccc(Br)cc1` (stereo not given): the growth was -46.8% (active). On to `CCOc1ccc(/C=N/NC(=O)Cn2nc(Cc3ccc([N+](=O)[O-])cc3)c3onc(C)c3c2=O)cc1`, for which the growth was 81.5%. The value for `Fc1ccc(-c2csc(Nc3cccc(Nc4nc(-c5ccc(F)cc5)cs4)c3)n2)cc1` was 74.3%; that for `O=C(CSc1nnc(-c2c[nH]c3ccccc23)n1-c1ccccc1)Nc1ccc(C(=O)/C=C/c2ccccc2Cl)cc1` was 78%. Take `CCCCCCCCCCCCCCCCCCCC(=O)NCCc1c[nH]c2ccc(OC(=O)CCCC(=O)OCCOOCCOOCCOOCCOOCCOOCCOOCCOOCCOOCCOOCCOOCCOOCCOC)cc12`: the growth is -29.3% (active).

Consider `COc1ccc(NC(=O)Cn2c(O)c(N=Nc3ccc(S(N)(=O)=O)cc3)c3ccccc32)cc1`, for which the growth is 96.9%. In the case of `COc1ccccc1/C=C/c1cccc(NC(=S)NCCCCN(C)C)c1`, the growth was -41.7% (active).

On to `N#Cc1ccc(C(=O)Nn2c(N)cc3ccccc3c2=O)cc1`, for which the growth was 98.5%. In the case of `COc1cc2oc(-c3cccc(NC(=O)[C@H](Cc4ccccc4)NC(=O)OC(C)(C)C)c3)cc(=O)c2c(OC)c1OC`, the growth was 22.9%. For `N#Cc1c(-c2ccc(Cl)cc2)nc2n[nH]c(-c3ccc(Cl)cc3)c2c1-c1cccs1`, the growth was 23.7%.

Regarding `COc1cc2oc(-c3cccc(C(=O)Nc4ccc(Cl)cc4)c3)cc(=O)c2c(OCCNC(=O)[C@H](CO)NC(=O)OC(C)(C)C)c1OC`, the growth was -32.5% (active). In the case of `O=C1NC(=NC23CC4CC(CC(C4)C2)C3)N/C1=C\c1ccc2ncoc2c1` it was -8.15% (active).

Turning to `C=CCSc1nnc(-c2ccc(-c3nc4ccc(Cl)cc4[nH]3)cc2)o1`, the growth was 29.8%. As to `N#C[Se]CC(=O)Nc1cccc(C(F)(F)F)c1`, the growth is 0.147% (active). As to `Cc1ccc(C(=O)Nc2cccc(C(=O)NC(=S)Nc3ccc(S(N)(=O)=O)cc3)c2)cc1`, the growth is 84.7%. Regarding `CC1CCc2c(sc3nc(SCC(=O)c4cccc(Br)c4)n(-c4ccccc4)c(=O)c23)C1` (stereo not given), the growth is 64.7%. In the case of `CCCCCCCCc1ccc(S(=O)(=O)Nc2ccc(CC)cc2C(=O)O)cc1` it was 120%. In the case of `COc1cc(-c2nc3cc(Cl)c(Cl)cc3[nH]2)ccc1OCc1nnc(-c2ccc(Br)cc2)o1` it was -62% (active).
